# Tested on: HepG2
# Test: GSK_TCMDC: Percent inhibition of human HepG2 cell line. Test compounds present at 10uM.
# Format: functional
row,SMILES,Inhibition [%]
1,Cc1cccc2nc(-c3cccc(-c4ccc(NC(=O)Cc5ccon5)cc4)c3)[nH]c12,34
2,Cc1cc(-c2ccc(CNC3CCN(C)CC3)cc2)ccc1S(=O)(=O)NCc1ccccc1.O=C(O)C(F)(F)F,52
3,CCc1ccc(NC(=O)c2cccc(CN3CCCN(Cc4cccc(O)c4)CC3)c2)cc1.O=C(O)C(F)(F)F,53
4,Cc1cc(N2CCCC2)nc(Nc2ccc(NC(=O)c3cccc(F)c3)cc2)n1,39
5,O=C(NC1CCN(Cc2ccccc2)CC1)c1cc(-c2ccncc2)c(-c2ccc(Cl)c(O)c2)o1.O=C(O)C(F)(F)F,9
6,CCCC(C)NC(=O)/C=C/c1ccccc1-c1cccc(OC)c1 (stereo unspecified),0
7,COc1ccc2nccc([C@@H](O)CN3CCC(NS(=O)(=O)c4cc5c(cc4Cl)SCC(=O)N5)CC3)c2c1.O=C(O)C(=O)O,5
8,Cc1ccc(CN2CCCN(Cc3cccc(NC(=O)c4cc5ccccc5s4)c3)CC2)cc1.O=C(O)C(F)(F)F,32
9,Cc1cc(N[C@@H](CC(C)C)C(=O)NCc2cccc(F)c2)nc(NCC2CCCCC2)n1.O=C(O)C(F)(F)F,3
10,Cc1ccc(Nc2nc(N/N=C/c3cccc(O)c3)nc(Nc3ccc([N+](=O)[O-])cc3)n2)cc1C,0
11,COc1cc2nc(NCCC(C)C)n3nc(-c4ccccc4)nc3c2cc1OC,0
12,O=C(Nc1cccc(CCNCc2ccccc2)c1)Nc1cccc2ccccc12.O=C(O)C(F)(F)F,13
13,CCOc1ccc2c(=NN=Cc3cccc(OC)c3)cc(C)[nH]c2c1,38
14,COc1ccc2nccc([C@@H](O)CN3CCC(NCCOc4ccc(F)cc4[N+](=O)[O-])CC3)c2c1.O=C(O)C(=O)O,8
15,COc1cc(Cc2cnc(N)nc2N)cc(OCCCN2C(=O)c3ccccc3C2=O)c1OC,0
16,O=C(Nc1nc2cc(S(=O)(=O)NCCc3ccc(F)cc3)ccc2n1CCCn1ccnc1)c1ccc(Cl)cc1.O=C(O)C(F)(F)F,18
17,CC(=O)O.CC(C)c1ccc(C2CCN(CCCCNC(=O)c3ccc(NC(=O)c4ccc(C(F)(F)F)cc4)cc3)CC2)c(O)c1,47
18,O=C(NC1CCN(CCC[C@]2(c3ccc(Cl)c(Cl)c3)CCCN(C(=O)c3ccccc3)C2)CC1)c1ccc(Cl)cc1,56

row,SMILES,Inhibition [%]
1,CCc1cc2c(N)nc(N)nc2nc1-c1ccccc1,18
2,Cc1cc(N)nc2ccc(-c3ccc(CCN)cc3)cc12,31
3,COc1cccc(CNc2ncc(-c3ccsc3)c(-c3nccs3)n2)c1,9
4,O=C(Nc1ccc(N2CCC(Nc3ccccn3)CC2)cc1)c1cnc(Cl)c(Cl)c1.O=C(O)C(F)(F)F,46
5,CS(=O)(=O)c1ccc2[nH]c(-c3cc(-c4cccc(F)c4)cnc3N)nc2c1.O=C(O)C(F)(F)F,33
6,c1ccc(-c2nc(NCCCn3ccnc3)cc(-c3ccncc3)n2)cc1,42
7,O=C(Nc1cccc(CN2CCCN(Cc3ncc[nH]3)CC2)c1)c1ccc(Cl)c(Cl)c1.O=C(O)C(F)(F)F,8
8,CC(C)Nc1nc(NCCc2c[nH]cn2)nc(NCc2ccc(Cl)c(Cl)c2)n1,0
9,Cl.N#Cc1ccc2c(c1)CN(CCC1CCC(NC(=O)c3cc4ccccc4cc3N)CC1)CC2 (stereo unspecified),5
10,O=C(Nc1cccc(-c2csc(-c3nc4ccccc4[nH]3)c2)c1)c1cccnc1,18
11,COc1cccc(-c2cccc(CNC3CCN(CC4Cn5c(=O)ccc6ccc(F)c4c65)CC3)c2)c1.O=C(O)C(F)(F)F (stereo unspecified),23
12,COc1c(C2CCN(CCCCNC(=O)c3ccc(-c4ccc(Cl)cc4)c(OCC(N)=O)c3)CC2)ccc2c1CCCC2,43
13,Cc1[nH]c(C)c(-c2ccc(OCCCc3ccccn3)cc2)c(=O)c1Br.Cl,0
14,O=C(O)C(F)(F)F.OCCN1CCN(Cc2ccc(-c3ccc(-c4nc5cc(F)ccc5[nH]4)cc3)cc2)CC1,33
15,CC(C)(C)CCN1CCC(CNC(=O)c2cc(-c3cccc(C(F)(F)F)c3)cs2)C1.O=C(O)C(F)(F)F (stereo unspecified),47
16,O=C(Cc1cccs1)NC(CCCN1CCC(Oc2cccc(Cl)c2)CC1)c1ccc(Cl)c(Cl)c1 (stereo unspecified),39
17,O=C(NC1CCN(c2ccnc3cc(Cl)ccc23)C1)c1ccccc1F.O=C(O)C(F)(F)F (stereo unspecified),8
18,COc1ccc(NC(=O)c2ccc(-c3ccc(-c4cccnc4)cc3)c(C)c2)cc1OCCN(C)C.Cl,24
